Screening data deposited in PubChem BioAssay by several laboratories.
A selection: hits, their analogues and other compounds. The true share with any hit is near 3%.
TWEAK-Fn14 inh: TWEAK-Fn14 signaling inhibition. TWEAK-stimulated Fn14 reporter cells, luciferase luminescence, 8 h. inhibition, % at 10 µM. 360,000 compounds, 2% hits. AID 1159606; in the data active means inhibition above about 50%
TROY NFkB inh: inhibitors of TROY-dependent NF-kB signaling; AID 1347056; inhibition, % at 10 µM; 360,000 compounds, 0.98% hits; Q293 LMP1-TROYcd NF-kB luciferase reporter, 4 h;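 active means compounds whose plate-normalised and pattern-corrected inhibition of the luciferase reporter signal at the single screening dose is 50% or more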
TRPM1 prom inh: MITF TRPM1 promoter inhibition in SK-MEL-5 cells | SK-MEL-5 TRPM1 promoter luciferase, 24 h | inhibition, % at 12.5 µM | 330,000 compounds, 0.83% hits | AID 488899;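 active means mean inhibition across replicates of 60% or more, whatever share of single replicates reaches that level; inconclusive means some that reach 60%, reason not given; inactive means mean inhibition across replicates below 60%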
LMP1 NFkB inh: inhibitors of Epstein-Barr LMP1-induced NF-kappaB reporter. inhibition, % at 12.5 µM. 350,000 compounds, 0.69% hits. LMP1-induced NF-kappaB luciferase reporter cells, luminescence; in the data active means inhibition above about 41%; inconclusive means no clear call, values can overlap the other calls;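 further: 0% = neutral control wells and 100% = reference inhibitor control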
MITF act: increases MITF-driven TRPM1 promoter luciferase signal; AID 588334; activation, % at 12.5 µM; SK-MEL-5 TRPM1-promoter luciferase, 24 h; % of positive control, neutral wells = 0; 300,000 compounds, 0.75% hits;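 active means mean activation of at least 80% with every replicate also reaching 80%; inconclusive means mean reaches 80% but some replicate falls short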;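 further: 0% = neutral control wells and 100% = parthenolide positive control wells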
LGR2 inh: inhibitors of bursicon-induced Drosophila LGR2 receptor cAMP signaling; HEK293 LGR2, CRE-luciferase, bursicon-stimulated, 4 h; inhibition, % at 9.99 µM; 380,000 compounds, 0.35% hits; AID 720647;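 active means drop in luminescence signal, shown as inhibition above about 50% in the replicate tests, limit read from the data, passing the limit was not always enough; inconclusive means probably only some replicates passing the limit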;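 further: agonist challenge used bursicon conditioned medium at about half maximal strength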
An asterisk follows results filed as active; i = inactive; ? = inconclusive; · = not tested or not shown.

SMILES	TWEAK-Fn14 inh	TROY NFkB inh	TRPM1 prom inh	LMP1 NFkB inh	MITF act	LGR2 inh
Cc1cccc(NC(=S)NCC(C)CSc2ccc(Cl)cc2)c1 (stereo not given)	0	52*	0	-3	0	7
CO[C@@H]1CN(C)C(=O)c2ccc(NS(C)(=O)=O)cc2OC[C@@H](C)NC[C@@H]1C	·	·	·	·	·	-14
CS(=O)(=O)N(CCc1ccccc1)CC(=O)N1CCN(c2ccccc2F)CC1	84*	-14	3	-13	-3	·
CCC(=O)N1CCN(c2ccc(NC(=O)c3cc4ccccc4o3)cc2Cl)CC1	93*	66*	52	27	-52	·
C[C@H]1CN([C@@H](C)CO)S(=O)(=O)c2ccc(C#Cc3ccccc3)cc2O[C@H]1CN(C)CC1CC1	·	·	·	·	·	1
O=C(C[C@H]1CC[C@@H](NC(=O)Nc2ccccc2)[C@H](CO)O1)NCc1cccc(F)c1	·	·	·	·	·	6
CCCNC(=O)N1CC2(C1)CN(C(=O)COC)[C@H](CO)c1[nH]c3cc(OC)ccc3c12	·	·	·	·	·	-1
CC(=NNC(=S)Nc1ccccc1Cl)c1ccccn1	4	-3	47	57*	-46	7
Cc1ccc(C(=O)NCCCc2ccccc2)s1	-24	-80	-83	-26	87*	-44
COc1cc(C(=O)Nc2scc(-c3ccc(Br)cc3)c2C(=O)O)cc(OC)c1OC	-7	72*	5	1	-6	-3
O=C(Nc1ccccc1)N1CC(=O)N2[C@@H](CO)[C@H](c3ccc(C#CC4CC4)cc3)[C@@H]2C1	·	·	·	·	·	7
Oc1ccccc1/C=N/NC(=S)NCCc1ccccc1	93*	5	-13	-9	11	-36
Cc1noc(C)c1NC(=O)Nc1ccc2c(c1)C(=O)N([C@@H](C)CO)C[C@@H](C)[C@@H](CN(C)S(=O)(=O)c1ccc(F)cc1)O2	·	·	·	·	·	-5
CCCCCc1c2c(cc(O)c1C(=O)O)OC(=O)c1c(cc(OC)cc1C(=O)CCCC)O2	14	62*	·	-3	·	·
COc1cc(-c2nc(-c3ccccc3)c(-c3cccs3)[nH]2)cc(OC)c1O	15	-9	2	-4	-1	·
CCOC(=O)c1ccc(-n2cc(C(=O)c3cccnc3)nn2)cc1	2	-10	-4	-8	4	2
COc1ccc(NC(=O)N(C)C[C@H]2Oc3ncc(-c4ccc(C#N)cc4)cc3C(=O)N([C@@H](C)CO)C[C@@H]2C)cc1	·	·	·	·	·	9
CCN(CC)C(=O)[C@H]1C[C@H](CC(=O)NCCCN(C)C)C(=O)N2CCc3c([nH]c4ccc(Cl)cc34)[C@]12C	26	8	-16	2	15	5
CN(C)c1ccc(-c2noc(-c3ccccc3O)n2)cc1	76*	27	3	3	-2	·
CO[C@@H]1CN(C)C(=O)c2ccc(NS(=O)(=O)c3ccccc3F)cc2OC[C@@H](C)NC[C@@H]1C	·	·	·	·	·	-2
Cc1cccc(CNc2ncnc3ccc(-c4ccc5c(c4)OCCO5)cc23)c1	33	35	31	-15	-27	26
COc1ccc(CC(=O)OCC(=O)N2CCN(S(=O)(=O)c3ccc(C)cc3C)CC2)cc1	-6	6	-1	69*	3	-10
COCCN(Cc1nc(-c2ccc(-c3ccccc3)cc2)oc1C)C(C)C	78*	-25	-32	-49	36	-86
Cc1cc(C(=O)CSc2nnc(-c3ccccc3)n2-c2ccccc2)c(C)n1-c1ncn[nH]1	-16	-17	3	1	·	·
O=C(/C=C/c1ccc(Cl)cc1)N1CCN(c2ccc([N+](=O)[O-])c(N3CCOCC3)c2)CC1	64*	56*	10	21	-12	30
SMILES	TWEAK-Fn14 inh	TROY NFkB inh	TRPM1 prom inh	LMP1 NFkB inh	MITF act	LGR2 inh
C/C(=C(/NC(=O)c1ccccc1)C(=O)O)c1ccco1	87*	6	11	-5	-2	-4
O=C(N/N=C/c1ccc2c(c1)OCO2)c1ccccn1	76*	39	3	27	-4	?
O=C(C[C@@H]1C=C[C@H](NC(=O)C2CCC2)[C@H](CO)O1)NCC1CC1	·	·	·	·	·	2
Cc1ccc(C(=O)NC(=S)Nc2ccccc2C(F)(F)F)cc1	5	-34	0	-10	5	-16
C[C@H](CO)N1C[C@H](C)[C@@H](CN(C)S(=O)(=O)c2ccc(-c3ccccc3)cc2)OCc2cnnn2CCCC1=O	·	·	·	·	·	-8
C#CCCc1ccccc1/C=[N+](/C)[O-]	51*	43	65*	3	-65	-10
Oc1[nH]c2ccccc2c1N=Nc1c(F)c(F)c(Cl)c(F)c1F	1	-37	·	69*	·	4
Cc1cc(CC(C)C)n(-c2nc3ccccc3c(=O)n2OCC(N)=O)n1	32	53*	-21	-20	·	·
COC(=O)[C@H]1[C@H](CO)[C@H]2Cn3c(ccc(-c4ccncc4)c3=O)[C@H]2N1CC1CCCC1	·	·	·	·	·	13
Cc1cc(C)nc(Nc2nc(C(N)c3ccccc3)cs2)n1 (stereo not given)	4	13	·	·	·	-2
C[C@H](CO)N1C[C@H](C)[C@@H](CN(C)Cc2ccc(Oc3ccccc3)cc2)Oc2ncc(-c3cncnc3)cc2C1=O	·	·	·	·	·	3
O=C(C[C@H]1CC[C@@H](NC(=O)c2cccc(F)c2)[C@@H](CO)O1)NCCN1CCCC1	·	·	·	·	·	-2
Cc1ccc(-n2c(-c3ccc(Br)cc3)c[n+]3c2CCc2ccc4cccnc4c2-3)cc1	-59	44	98*	36	-97	32
CCCC(=O)Nc1ccc2c(c1)OC[C@H](C)N(Cc1nccs1)C[C@@H](C)[C@H](OC)CN(C)C2=O	·	·	·	·	·	5
COc1ccccc1Cn1c(-c2ccco2)nc2nc3ccccc3nc21	1	-20	-32	1	40	·
O=S(=O)(c1ccc(Br)cc1)N1CCN(c2cc(-c3ccccc3)nc3ncnn23)CC1	25	-10	-11	11	6	7
COc1ccc(OC)c(NC(=O)COC(=O)COc2ccc(Nc3ccccc3)cc2)c1	33	10	-3	70*	4	·
C[C@@H]1CCCCO[C@H](CN(C)Cc2ccc(Cl)c(Cl)c2)[C@@H](C)CN([C@H](C)CO)C(=O)c2cc(NC(=O)NC3CCCCC3)ccc2O1	·	·	·	·	·	0
CC(=NC1CCCCC1)C1=C(O)c2ccccc2C1=O	-1	-20	-89	-32	90*	·
COc1ccc(Nc2ncc(C(=O)N3CCC(C(N)=O)CC3)c3ccccc23)cc1	9	1	-10	-2	11	·
CCN1[C@@H]2c3ccc(-c4ccccc4)c(=O)n3C[C@H]1[C@H](CO)[C@H]2C(=O)NCCCN1CCOCC1	·	·	·	·	·	3
CC(=O)N(C)C[C@@H]1Oc2ncc(C#CCC3CCCC3)cc2C(=O)N([C@@H](C)CO)C[C@H]1C	·	·	·	·	·	-13
CCC(=O)Nc1c(C(=O)Nc2ccc3c(c2)OCCO3)oc2ccccc12	6	-9	-97	-30	98*	-95
O=C(CCc1ccc(Oc2cc([N+](=O)[O-])cc([N+](=O)[O-])c2)cc1)Nc1cccc(Cl)c1	59*	29	-3	-7	6	9
CCN(CC)C(=O)OCc1c(-c2cccc(OC)c2)ncc2ccccc12	0	6	1	6	-2	-12
COc1c(OC(C)=O)ccc(/C=C/c2ccc3ccccc3n2)c1[N+](=O)[O-]	-2	29	-116	-38	113*	-73
